Test results taken from PubChem BioAssay AID1159580 (chemical genetic matrix, 2015).
Where “and” joins values, the source holds several entries; their conditions need not be identical. Equal entries are not always repeated. Among all 5,500 compounds or so, about 2,000 (36%) were called active. Another 18% or so got no clear call; they are omitted. Cut-off read from the data, not from the text of the source: active = normalized growth mostly below about 0.91 (no sharp cut-off); inconclusive = no clear call, values can overlap the other calls; inactive = mostly above about 0.92. The list shows a part of the results.

Assay: chemical genetic growth profiling, strain panel (AID 1159580);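 note: tested at 20 µM; growth read once vehicle control cultures reached saturation at 30 °C; 1 = growth at the plate median or of vehicle wells; lower values mean less growth of the strain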
Conditions: S. cerevisiae deletion strains, growth OD

Measured: normalized growth

C=C[C@@](C)(O)CCC1C(=C)C[C@H](OC(C)=O)C2C(C)(C)CCCC12C (stereo partly specified)
active: locus YDR392W, strain spt3, stronger effect = lower value 0.562
inactive: locus YAL013W, strain DEP1, stronger effect = lower value 1.01 | locus YAL021C, strain ccr4, stronger effect = lower value 1.03 | locus YAL026C, strain drs2, stronger effect = lower value 1.03 | locus YAL030W, strain snc1, stronger effect = lower value 1.04 | locus YBL061C, strain skt5, stronger effect = lower value 1.03 | locus YBR009C, strain hhf1, stronger effect = lower value 1 | locus YBR021W, strain FUR4, stronger effect = lower value 0.963 | locus YBR023C, strain chs3, stronger effect = lower value 1.02 | locus YBR171W, strain sec66, stronger effect = lower value 1.01 | locus YBR229C, strain ROT2, stronger effect = lower value 0.972 | locus YBR231C, strain swc5, stronger effect = lower value 1.05 | locus YBR279W, strain paf1, stronger effect = lower value 1.02 | locus YCL011C, strain gbp2, stronger effect = lower value 1.01 | locus YCL016C, strain dcc1, stronger effect = lower value 1.01 | locus YCL029C, strain bik1, stronger effect = lower value 0.981 | locus YCL061C, strain MRC1, stronger effect = lower value 1.01 | locus YCL069W, strain vba3, stronger effect = lower value 1.03 | locus YCR088W, strain abp1, stronger effect = lower value 1.04 | locus YDL005C, strain med2, stronger effect = lower value 1.04 | locus YDL035C, strain GPR1, stronger effect = lower value 0.961 | locus YDL040C, strain nat1, stronger effect = lower value 1.03 | locus YDL074C, strain BRE1, stronger effect = lower value 0.956 | locus YDL101C, strain DUN1, stronger effect = lower value 1.01 | locus YDL185W, strain tfp1, stronger effect = lower value 0.952 | locus YDL192W, strain arf1, stronger effect = lower value 0.976 | locus YDR001C, strain nth1, stronger effect = lower value 1.03 | locus YDR069C, strain doa4, stronger effect = lower value 1.07 | locus YDR101C, strain arx1, stronger effect = lower value 0.977 | locus YDR137W, strain rgp1, stronger effect = lower value 0.99 | locus YDR150W, strain NUM1, stronger effect = lower value 1.07 | locus YDR159W, strain sac3, stronger effect = lower value 1.02 | locus YDR162C, strain NBP2, stronger effect = lower value 0.965 | locus YDR195W, strain ref2 1.06 | locus YDR297W, strain sur2, stronger effect = lower value 1.05 | locus YDR318W, strain mcm21, stronger effect = lower value 1.01 | locus YDR334W, strain swr1, stronger effect = lower value 1.04 | locus YDR335W, strain msn5, stronger effect = lower value 1.03 | locus YDR388W, stronger effect = lower value 1 | locus YDR502C, strain sam2, stronger effect = lower value 1.03 | locus YEL003W, strain gim4, stronger effect = lower value 1.02 | locus YEL037C, strain rad23, stronger effect = lower value 1.02 | locus YEL061C, strain CIN8 (second series), stronger effect = lower value 1.03 | locus YER015W, strain faa2, stronger effect = lower value 1.02 | locus YER016W, strain bim1, stronger effect = lower value 1.03 | locus YER110C, stronger effect = lower value 0.978 | locus YER111C, strain swi4, stronger effect = lower value 1.02 | locus YER155C, strain BEM2 (second series), stronger effect = lower value 0.989 | locus YER155C, strain BEM2, stronger effect = lower value 0.999 | locus YER167W, strain BCK2, stronger effect = lower value 1.01 | locus YFR010W, strain ubp6, stronger effect = lower value 1.05 | locus YGL078C, strain dbp3, stronger effect = lower value 1.03 | locus YGL086W, strain mad1, stronger effect = lower value 1.02 | locus YGL167C, strain pmr1, stronger effect = lower value 1.01 | locus YGL173C, strain kem1, stronger effect = lower value 1.04 | locus YGL227W, strain vid30, stronger effect = lower value 1.03 | locus YGL240W, strain doc1, stronger effect = lower value 1.01 | locus YGL248W, strain PDE1, stronger effect = lower value 1.02 | locus YGL253W, strain hxk2, stronger effect = lower value 1.03 | locus YGR135W, strain pre9, stronger effect = lower value 1.08 | locus YGR252W, strain gcn5, stronger effect = lower value 1.09 | locus YHR013C, strain ard1, stronger effect = lower value 1.02 | locus YHR027C, strain rpn1, stronger effect = lower value 1.04 | locus YHR030C, strain SLT2, stronger effect = lower value 0.929 | locus YHR079C, strain IRE1 (second series), stronger effect = lower value 0.982 | locus YHR079C, strain IRE1, stronger effect = lower value 0.961 | locus YHR094C, strain hxt1, stronger effect = lower value 0.985 | locus YHR129C, strain ARP1, stronger effect = lower value 1 | locus YHR142W, strain chs7, stronger effect = lower value 1 | locus YHR200W, strain rpn10, stronger effect = lower value 1.01 | locus YIL066C, strain RNR3, stronger effect = lower value 0.965 | locus YIL073C, strain SPO22, stronger effect = lower value 0.984 | locus YIL125W, strain kgd1, stronger effect = lower value 0.976 | locus YIR030C, strain dcg1, stronger effect = lower value 0.995 | locus YJL092W, strain hpr5, stronger effect = lower value 1.03 | locus YJL095W, strain BCK1 (second series), stronger effect = lower value 1.03 | locus YJL095W, strain BCK1, stronger effect = lower value 1.06 and 0.951 | locus YJL115W, strain asf1, stronger effect = lower value 1.03 | locus YJL129C, strain trk1, stronger effect = lower value 0.995 | locus YJL134W, strain LCB3, stronger effect = lower value 1 | locus YJL154C, strain vps35, stronger effect = lower value 1.03 | locus YJL164C, strain tpk1, stronger effect = lower value 0.988 | locus YJL166W, strain qcr8, stronger effect = lower value 0.982 | locus YJL168C, strain set2, stronger effect = lower value 1 | locus YJL187C, strain SWE1 (second series), stronger effect = lower value 1.03 | locus YJL187C, strain SWE1, stronger effect = lower value 1.02 | locus YJR066W, strain TOR1, stronger effect = lower value 0.931 | locus YJR075W, strain HOC1, stronger effect = lower value 1.03 | locus YKL009W, strain mrt4, stronger effect = lower value 0.956 | locus YKL068W, stronger effect = lower value 0.975 | locus YKL085W, strain MDH1 (second series), stronger effect = lower value 0.977 | locus YKL085W, strain MDH1, stronger effect = lower value 0.977 | locus YKL160W, strain elf1, stronger effect = lower value 0.995 | locus YKR001C, strain vps1, stronger effect = lower value 0.993 | locus YKR026C, strain gcn3, stronger effect = lower value 1.03 | locus YKR091W, strain srl3, stronger effect = lower value 1.03 | locus YLL001W, strain dnm1, stronger effect = lower value 0.988 | locus YLL026W, stronger effect = lower value 1.03 | locus YLL041C, strain sdh2, stronger effect = lower value 1.02 | locus YLR027C, strain aat2, stronger effect = lower value 0.992 | locus YLR039C, strain RIC1, stronger effect = lower value 1.05 | locus YLR058C, strain SHM2, stronger effect = lower value 1 | locus YLR102C, strain apc9, stronger effect = lower value 0.995 | locus YLR113W, strain HOG1, stronger effect = lower value 0.902 | locus YLR221C, strain rsa3, stronger effect = lower value 1.03 | locus YLR258W, strain gsy2, stronger effect = lower value 1.03 | locus YLR262C, strain YPT6 (second series), stronger effect = lower value 0.978 | locus YLR268W, strain sec22, stronger effect = lower value 0.975 | locus YLR320W, strain mms22, stronger effect = lower value 1.03 | locus YLR330W, strain CHS5, stronger effect = lower value 1 | locus YLR342W, strain FKS1 (second series), stronger effect = lower value 1.04 | locus YLR342W, strain FKS1, stronger effect = lower value 1.03 | locus YLR357W, strain rsc2, stronger effect = lower value 1.01 | locus YLR370C, strain arc18, stronger effect = lower value 1.02 | locus YLR371W, strain rom2, stronger effect = lower value 1.02 | locus YLR384C, strain iki3, stronger effect = lower value 1.03 | locus YLR418C, strain cdc73, stronger effect = lower value 0.98 | locus YML016C, strain PPZ1, stronger effect = lower value 0.999 | locus YML032C, strain rad52, stronger effect = lower value 0.976 | locus YML120C, strain ndi1, stronger effect = lower value 0.984 | locus YML124C, strain tub3, stronger effect = lower value 1 | locus YMR058W, strain fet3, stronger effect = lower value 1.04 | locus YMR078C, strain ctf18, stronger effect = lower value 0.987 | locus YMR125W, strain sto1, stronger effect = lower value 1.05 | locus YMR129W, stronger effect = lower value 1.02 | locus YMR205C, strain PFK2, stronger effect = lower value 0.958 | locus YMR223W, strain ubp8, stronger effect = lower value 0.986 | locus YMR231W, strain pep5, stronger effect = lower value 1.04 | locus YMR307W, strain GAS1, stronger effect = lower value 0.912 | locus YNL067W, strain RPL9B, stronger effect = lower value 1.04 | locus YNL071W, strain lat1, stronger effect = lower value 0.928 | locus YNL153C, strain GIM3, stronger effect = lower value 1.02 | locus YNL183C, strain NPR1, stronger effect = lower value 0.918 | locus YNL209W, strain ssb2, stronger effect = lower value 1.03 | locus YNL233W, strain BNI4, stronger effect = lower value 1.02 | locus YNL248C, strain rpa49, stronger effect = lower value 1.03 | locus YNL250W, strain rad50, stronger effect = lower value 0.989 | locus YNL271C, strain bni1, stronger effect = lower value 1 | locus YNL298W, strain CLA4, stronger effect = lower value 1 | locus YNL307C, strain MCK1, stronger effect = lower value 0.996 | locus YNL322C, strain KRE1 (second series), stronger effect = lower value 0.984 | locus YNR049C, strain mso1, stronger effect = lower value 1.03 | locus YNR052C, strain pop2, stronger effect = lower value 1.02 | locus YOL006C, strain TOP1, stronger effect = lower value 1.02 | locus YOL012C, strain htz1 1.3 | locus YOL147C, strain pex11, stronger effect = lower value 1 | locus YOR001W, strain rrp6, stronger effect = lower value 1.02 | locus YOR061W, strain CKA2, stronger effect = lower value 0.971 | locus YOR069W, strain VPS5, stronger effect = lower value 1.01 | locus YOR070C, strain gyp1, stronger effect = lower value 1 | locus YOR080W, strain dia2, stronger effect = lower value 1.04 | locus YOR083W, strain WHI5, stronger effect = lower value 0.976 | locus YOR106W, strain vam3, stronger effect = lower value 0.986 | locus YOR136W, strain idh2, stronger effect = lower value 1.01 | locus YOR144C, strain elg1, stronger effect = lower value 0.995 | locus YOR184W, strain ser1, stronger effect = lower value 0.928 | locus YOR231W, strain MKK1, stronger effect = lower value 0.917 | locus YOR265W, strain rbl2, stronger effect = lower value 1.04 | locus YOR270C, strain vph1, stronger effect = lower value 0.963 | locus YOR290C, strain snf2, stronger effect = lower value 0.946 | locus YOR316C, strain cot1, stronger effect = lower value 0.997 | locus YPL051W, strain arl3, stronger effect = lower value 0.996 | locus YPL078C, strain atp4, stronger effect = lower value 0.976 | locus YPL106C, strain sse1, stronger effect = lower value 1.01 | locus YPL240C, strain hsp82, stronger effect = lower value 1.02 | locus YPL256C, strain CLN2, stronger effect = lower value 0.95 | locus YPR119W, strain clb2, stronger effect = lower value 1 | locus YPR141C, strain kar3, stronger effect = lower value 0.993 | locus YPR163C, strain tif3, stronger effect = lower value 1.01 | locus YPR167C, strain met16, stronger effect = lower value 0.996 | strain wtn01, stronger effect = lower value 0.958
